# Assay outcomes deposited in PubChem by National Center for Advancing Translational Sciences (NCATS).
# Hits are enriched below; roughly 21% of the tested compounds scored in any of these assays.
# SARS PLpro yeast: inhibitors of SARS-CoV papain-like protease in yeast | Potency, µM (top dose mostly 32.9 µM), hits mostly activators | AID 485353 | S. cerevisiae expressing SARS-CoV PLpro, growth rescue | 330,000 compounds, 0.19% hits; note: nearly all actives have a fitted effect of over 55% in size
# Shiga inhibitor: Shiga toxin inhibition; Vero cells, Shiga toxin protein synthesis inhibition reporter; inhibition, % at 38.7 µM; 290,000 compounds, 9.2% hits; AID 2315; in the data active = inhibition mostly above about 28%, no sharp cut-off; inactive = mostly below about 43%
# Pf growth 96h: inhibits malaria parasite growth, 96 h | P. falciparum luciferase reporter growth, 96 h | Potency, µM (doses to about 28.7 µM), actives largely listed as inhibitors | AID 504834 | 320,000 compounds, 6.9% hits; active = well fitted inhibition curve with a large enough effect; inconclusive = small, poorly fitted or top-dose-only effect, or another doubt; inactive = no such curve, though single readings can be large or run the other way
#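 Two parasite generations (96 h, 37 C, 5% CO2) of compound exposure in infected erythrocytes (0.05% parasitemia, 2% hematocrit). Luciferase-reporter P. falciparum; decreased luminescence indicates inhibited growth, aimed at apicoplast-acting delayed death.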
# NS1 inh: blocks influenza NS1 protein function. Potency, µM (top dose mostly 46.1 µM). 270,000 compounds, 0.4% hits. AID 2326; note: actives are rising curves; nearly all actives have a fitted effect of over 50% in size
#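 Recovery from NS1-induced slow growth read by OD600 in budding yeast switched to galactose assay medium (pH 6.0, -URA) at 1:100 dilution. Compound 23 nl per well; the matching strain lacking NS1 serves as control.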
# Pf growth 48h: inhibits P. falciparum growth in the first generation, 48 h | Potency, µM (titrated, usually from 28.7 µM), actives largely listed as inhibitors | P. falciparum luciferase growth in erythrocytes, 48 h | 310,000 compounds, 5.9% hits | AID 504832; active = well fitted inhibition curve with a large enough effect; inconclusive = small, poorly fitted or top-dose-only effect, or another doubt; inactive = no such curve, though single readings can be large or run the other way
#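 Here the parasites carry a stable luciferase gene and grow inside erythrocytes in Albumax-based RPMI medium with compound for one erythrocytic cycle. Activity is scored as loss of luminescent signal.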
# Cycloheximide cs: counter-screen hit for Shiga toxin inhibitors, cycloheximide. cell reporter, cycloheximide protein synthesis inhibition counterscreen. max response, %. 300,000 compounds, 12% hits. AID 2314; in the data active = max response mostly above about 13%, no sharp cut-off; inactive = mostly below about 14%; note: read at 38.3 µM for the half of the compounds with a filed dose
# Numbers stand for hits; 0 = inactive; ? = inconclusive; - = not tested or not shown; + = active, no number; [ ] = dose if it differs, or a comment. Unless noted, calls come from the whole dose curve.
SMILES,SARS PLpro yeast,Shiga inhibitor,Pf growth 96h,NS1 inh,Pf growth 48h,Cycloheximide cs
Cc1sc2ncnc(Sc3nnnn3-c3ccc(Cl)cc3)c2c1C,0,0,?,0,8.3µM,0
C=CCNc1nc(C2(C)CC3(CC(C)(C)OC3=O)C(=O)O2)cs1 (stereo not given),0,0,0,0,0,0
CC(=O)NC(CC(=O)O)C(=O)O (stereo not given),-,-,0,-,0,-
O=C(/C=C/c1ccc(S(=O)(=O)NCc2ccco2)cc1)NCc1ccccc1Cl,0,20,?,0,?,31
COc1cccc(NC(=O)C2CCCN2C(=O)NC2CCCCC2)c1 (stereo not given),0,0,0,0,0,0
CCN(C(=O)C1CC1)C1CCS(=O)(=O)C1 (stereo not given),0,-,0,-,0,-
CN1CCc2c(sc3c2C(=O)NC(/C=C/c2ccco2)N3)C1 (stereo not given),-,-,-,0,-,-
CC(C)CC(CSc1ccc(Br)cc1)N1CCN(C)CCC1=O (stereo not given),-,90.0,-,-,-,0
Cc1cc(C)n(CC(=O)Nc2ccc3c(c2)OCO3)c(=O)c1C#N,0,-,0,-,0,-
C=CCOC(/C=C/c1ccccc1)CC (stereo not given),-,0,-,-,-,0
O=C(CCN1C(=O)c2ccccc2S1(=O)=O)NCc1ccccc1,0,-,0,-,0,-
COc1cccc(O)c1CN1CCC(C(=O)Nc2ccc(Oc3cccnc3)cc2)CC1,0,0,0,0,?,0
CC(C)c1ccc(NC(=O)Nc2cc3sccc3n2C)cc1,0,0,?,0,?,0
S=c1[nH]c2ncccc2o1,0,0,2.1µM,0,0,0
CCOC(=O)Cn1c(=O)oc2cc(S(=O)(=O)NCc3cccs3)ccc21,0,0,13µM,0,-,0
COc1ccc(S(=O)(=O)N2CCC(n3cnc4cc(C(F)(F)F)ccc43)CC2)cc1,0,0,0,0,5.2µM,0
Cc1ccc(C(=O)C[n+]2ccc(Cc3ccccc3)cc2)cc1,0,0,8.3µM,-,?,0
Cc1c(N=C2NN=C(c3ccc(Cl)cc3)CS2)c(=O)n(-c2ccccc2)n1C,0,0,?,-,?,0
CCn1c(SCC(=O)O)nnc1-c1ccccc1OC,0,103,0,0,0,49
CO[C@H]1CC[C@@]2(C)[C@@H](CC[C@@H]3[C@@H]2CC[C@@]2(C)[C@H]3C[C@H](C(=O)O)O[C@]23CCCO3)C1,0,-,-,-,-,-
COc1ccc(-c2oc(=O)c3cc(OC)c(OC)cc3c2-c2ccc3c(c2)OCO3)cc1,0,-,-,-,-,-
CN(C)CCCN(C(=O)c1ccc([N+](=O)[O-])s1)c1nc2cc3c(cc2s1)OCCO3,0,0,0,0,0,12
CC(=O)c1ccccc1-c1csc2ncnc(Sc3nnnn3C)c12,0,-,4.1µM,-,12µM,-
COc1ccc(C2=NS(=O)(=O)N(C)C(C(=O)NCc3cccs3)=C2)cc1OC,0,0,0,0,?,0
CCOc1ccccc1-c1nc(-c2cc3ccccc3nc2OC)no1,0,0,?,0,0,0
SMILES,SARS PLpro yeast,Shiga inhibitor,Pf growth 96h,NS1 inh,Pf growth 48h,Cycloheximide cs
NS(=O)(=O)c1ccc(CCNCc2ccccc2OCc2ccc(F)cc2)cc1,0,0,?,0,0[0.00184 µM],0
CCCCOc1ccc(CSC2=NCCN2)cc1[N+](=O)[O-],0,0,13µM,0,?,0
C=C(c1ccccc1)c1ccccc1N,0,-,?,-,?,-
COc1ccc(CN(Cc2cccn2C)S(=O)(=O)c2cccc(C(F)(F)F)c2)cc1,0,0,?,0,12µM,0
O=C(Nc1ccccc1Cl)c1cc2ccccc2o/c1=N\O,0,123,0,0,0,41
O=C(Nc1cccnc1Cl)C1c2ccccc2Oc2ccccc21,?,0,0,0,0,0
CN(C)c1ccc(/C=N/Nc2cccc(C(=O)O)c2)cc1,0,198,?,0,0,68
Cn1c(=O)[nH]c(=O)c2c1nc(Br)n2C/C=N/NC(=O)c1ccccc1,0,55.4,0,0,0,39.0
CN1CCCN(C(=O)/C=C/c2ccc(Cl)cc2Cl)CC1,0,0,0,-,0,25
O=C(N1CCOCC1)N1CCc2ccccc21,0,0,12µM,0,0,0
FC(F)(F)c1cc(CCN2C(=S)NC[C@@H]2Cc2ccccc2)cc(C(F)(F)F)c1,0,0,?,0,?,0
O=C1Nc2ccccc2/C1=C/c1cnc(-c2ccccc2)[nH]1,0,53,0,0,0,59
CN(CC(=O)Nc1ccc(F)cc1)C(=O)COC(=O)/C=C/c1ccccc1[N+](=O)[O-],0,-,0,-,0,-
CN(C(=O)COC(=O)c1ccc2c(=O)n3c(nc2c1)CCC3)C1CCS(=O)(=O)C1 (stereo not given),0,0,0,0,0,0
Cc1ccsc1C1NC(=O)c2c(sc3c2CCCC3)N1 (stereo not given),0,+,0,0,0,28
COc1ccc2sc(N(CCCN(C)C)C(=O)c3ccc(S(=O)(=O)N4CCCc5ccccc54)cc3)nc2c1,0,-,8.3µM,-,7.4µM,-
O=C(Nc1ccccc1C(=O)OCC(=O)c1c[nH]c2ccccc12)c1ccco1,0,82,?,0,0,57
N#CCCN(C(=O)CCl)c1cccc(Cl)c1,0,0,5.22µM,-,?,0
CN1CCc2c(sc3c2C(=O)NC(c2ccccc2)N3)C1 (stereo not given),0,+,0,0,0,20
COc1ccc(/C=N/N(C(C)=O)c2nc(-c3ccc(C)cc3)cs2)cc1,0,0,?,0,?,0
O=C(CCN1C(=O)c2ccccc2S1(=O)=O)NCc1ccco1,0,0,11.7µM,0,0,0
O=C(COC(=O)CCSc1ccc(Cl)cc1)NCc1ccco1,0,0,0,0,0,19
Cc1cc(-c2nnc(SCC(=O)NC3CC3)n2C(C)C)cs1,0,0,0,0,0,0
Cc1cccc(N/N=C(\C(N)=O)C2=NC(C)(C)Cc3ccccc32)c1,0,0,4.7µM,0,5.9µM,0
Cc1ccc(S(=O)(=O)N(C)Cc2cc3cc(C)ccc3[nH]c2=O)cc1,0,0,?,0,0,0
O=C(Nc1ccccc1Br)C1CCN(S(=O)(=O)c2cccs2)CC1,0,-,-,-,-,-
